LGR2 inh: Drosophila LGR2 receptor signaling inhibition; HEK293 LGR2, CRE-luciferase, bursicon-stimulated, 4 h; inhibition, % at 9.99 µM; 0.35% of 380,000 active;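 active means drop in luminescence signal, shown as inhibition above about 50% in the replicate tests, limit read from the data, passing the limit was not always enough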;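 further: agonist challenge used bursicon conditioned medium at about half maximal strength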
EWS-Fli block: blocks EWS/Fli oncoprotein-driven transcription. 0.67% of 350,000 active. AID 651661. A673 NR0B1-luciferase reporter, viability-normalised. inhibition, % at 12.6 µM;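 active means mean inhibition of at least 50% after viability correction, with every replicate also passing that limit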;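 further: firefly luciferase signal divided by Alamar Blue viability fluorescence both relative to DMSO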
SIRT5 inh: inhibitors of human sirtuin-5 desuccinylase; Q9NXA8; Purified SirT5, succinyl-peptide AMC, trypsin-coupled fluorescence; inhibition, % at 15 µM; 1.1% of 330,000 active; in the data active means inhibition above about 15%
Target sequence (Q9NXA8 whole entry, looked up): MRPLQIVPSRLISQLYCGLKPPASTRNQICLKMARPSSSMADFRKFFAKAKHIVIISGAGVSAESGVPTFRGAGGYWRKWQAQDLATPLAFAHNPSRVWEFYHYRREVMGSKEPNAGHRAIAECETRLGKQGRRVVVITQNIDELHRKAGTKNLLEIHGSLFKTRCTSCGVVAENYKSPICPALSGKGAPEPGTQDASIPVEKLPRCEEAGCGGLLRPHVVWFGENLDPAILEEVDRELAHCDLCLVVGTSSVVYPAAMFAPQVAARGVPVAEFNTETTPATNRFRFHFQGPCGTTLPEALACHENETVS
Ecoli rRNA inh: selective bacterial rRNA inhibition in E. coli; E. coli WT GFP vs humanized-ribosome RFP mutants, fluorescence, 24 h; active compounds read low; DMSO median 0, no signal -100; GFP signal change (wild-type ribosome), % (concentration not given with the values); 1.6% of 350,000 active; AID 720706;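 active means significant combined selectivity score with lowered wild-type GFP, culture density cut under 30%, mutant RFP and density less affected; inactive means any of these conditions unmet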
PGC1a acetyl inh: PGC1a acetylation modulation, inhibitor mode; U2OS PGC1a acetylation, AlphaScreen anti-acetyl-lysine; with virally co-expressed GCN5 acetyltransferase; inhibition, % at 15.6 µM; AID 651687; 0.17% of 350,000 active;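 active means every replicate shows inhibition of at least 40%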
PAX8 inh HTS: inhibitors of PAX8 transcriptional activity in RMG-I cells. RMG-I TPO-luciferase reporter, SteadyGlo, 24 h. inhibition, % at 12.6 µM. 1.2% of 360,000 active. AID 652154;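 active means mean replicate inhibition at least 60% with every replicate also reaching 60%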;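 further: luciferase light reporting Pax8 driven TPO promoter activity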
A number is an active result; n = inactive; u = inconclusive; x = no result given. A selection: hits, their analogues and other compounds. The true share with any hit is near 3.4%.

SMILES | LGR2 inh | EWS-Fli block | SIRT5 inh | Ecoli rRNA inh | PGC1a acetyl inh | PAX8 inh HTS
O=C(O)CCCC(=O)Nc1ccccc1C(=O)N1CCOCC1 | n | n | 28 | n | n | n
COc1cc(/C=N/NC(=O)c2ccc3c(c2)OCO3)ccc1O | n | x | n | n | x | n
NNC(=S)NC1CC2CC1C1C=CCC21 (centres undefined) | n | n | n | -21.0 | x | n
C[C@@H]1CN([C@H](C)CO)C(=O)c2cc(NC(=O)Nc3ccc(C(F)(F)F)cc3)ccc2O[C@@H](C)CCCCO[C@@H]1CN(C)S(=O)(=O)c1ccccc1 | n | n | n | n | n | n
CCOc1ccc(-c2nn[nH]n2)cc1 | x | x | x | x | n | n
O=C(NC1CC1)c1cccc2c1C(=O)c1ccc(N3CCC(N4CCCCC4)CC3)cc1S2(=O)=O | n | n | 17 | n | n | n
C[C@@H]1CN([C@@H](C)CO)S(=O)(=O)c2ccc(-c3cncnc3)cc2O[C@H]1CN(C)C(=O)C1CC1 | n | n | x | n | n | x
CC(=O)c1cccc(NC(=O)c2ccc3c(c2)OCO3)c1 | x | n | n | n | n | n
Brc1ccc2nc(-c3ccc(CN4CCC(c5nc6ccccc6[nH]5)CC4)cc3)c(-c3ccccc3)nc2c1 | n | n | n | n | x | 100.6
CC(=O)N1CC2(C1)[C@@H](c1ccccc1)[C@@H](CO)N2CC1CCOCC1 | n | n | n | n | n | n
CC(CC(=O)Nc1ccc2c(c1)c(=O)n(C)n2-c1ccc2ccccc2c1)C(F)(F)F (centres undefined) | n | u | 21 | n | n | n
O=C(c1c[nH]c(C(=O)C(Cl)(Cl)Cl)c1)c1ccc(F)cc1Cl | n | n | n | -35 | n | n
CC[N+](CC)(CC)CCCCOc1ccc2c(c1)C(=O)c1cc(OCCCC[N+](CC)(CC)CC)ccc1-2 | n | n | n | -54 | n | n
O=C(/C=C/c1ccc(S(=O)(=O)NCc2ccco2)cc1)NCc1ccccc1Cl | n | n | n | -26.8 | x | n
Cc1nn2c(N3CCN(C4CCCC4)CC3)cc(C(C)(C)C)nc2c1-c1ccccc1 | n | x | x | x | n | x
C[C@@H]1CN([C@@H](C)CO)C(=O)Cc2cc(NC(=O)NC3CCCCC3)ccc2O[C@@H]1CN(C)Cc1ccc(-c2ccccc2)cc1 | n | n | n | n | n | 102
O=C(CN1CCOCC1)N[C@@H]1CC[C@H](CCNC(=O)C2CCCCC2)O[C@H]1CO | n | n | 15 | n | n | n
COCC(=O)NC[C@H]1N[C@H](CO)[C@H]1c1ccc(C2=CCCCC2)cc1 | n | n | 36.8 | n | n | n
C[C@H](CO)N1C[C@H](C)[C@H](CN(C)Cc2ccncc2)OCCCC[C@H](C)Oc2ccc(NC(=O)Nc3ccc(C(F)(F)F)cc3)cc2C1=O | n | n | n | n | n | 71
C[C@@H]1CCCCO[C@@H](CN(C)C(=O)NC2CCCCC2)[C@H](C)CN([C@H](C)CO)C(=O)c2cc(NC(=O)NC3CCCCC3)ccc2O1 | n | n | n | n | n | n
O=C(NCCCN1CCOCC1)c1cc(-c2ccccc2)nc2ccccc12 | n | n | n | n | x | n
CCc1nnc(N/N=C/c2ccc(-c3ccc([N+](=O)[O-])cc3)o2)n1N | n | n | n | -37 | n | n
C[C@H]1CCCCO[C@H](CN(C)C(=O)Nc2ccc(C(F)(F)F)cc2)[C@@H](C)CN([C@@H](C)CO)C(=O)c2cc(NC(=O)c3ccncc3)ccc2O1 | n | n | n | n | n | 93.5
CCOC(=O)C1CN(S(=O)(=O)c2ccc(Cl)cc2)c2cc(S(=O)(=O)CC)ccc2O1 (centres undefined) | n | n | n | n | n | n
CCCC#Cc1ccc2c(c1)O[C@@H](CN(C)C(=O)C1CC1)[C@H](C)CN([C@H](C)CO)S2(=O)=O | n | n | n | n | n | x
SMILES | LGR2 inh | EWS-Fli block | SIRT5 inh | Ecoli rRNA inh | PGC1a acetyl inh | PAX8 inh HTS
COc1ccc(CC(=O)Nc2ncc([N+](=O)[O-])s2)cc1OC | x | n | n | -50 | n | n
COc1ccc(NC(=O)N[C@@H]2C=C[C@H](CC(=O)NC3CCC3)O[C@H]2CO)cc1 | n | n | n | n | n | n
O=C(N[C@H]1CC[C@H](CCNS(=O)(=O)Cc2ccccc2)O[C@H]1CO)c1ccccc1F | n | n | 1.7 | n | n | n
O=C(Cc1csc(NC(=O)Nc2ccc(Cl)cc2)n1)NCc1cccnc1 | n | n | n | -32 | x | n
CSCC(=O)N1CCCC(N2CCN(c3ccc(F)cc3)CC2)C1 (centres undefined) | n | n | n | n | n | n
Cc1ccc2nc(NC3=NC(CC(=O)O)C(=O)N3)nc(C)c2c1 (centres undefined) | n | n | 44 | n | x | n
CC(=O)N1CC2(C1)[C@@H](c1ccc(-c3cccc(F)c3)cc1)[C@@H](CO)N2CC1CCOCC1 | n | n | n | n | n | n
CCN(CC)C(=O)Oc1nnc(SC(C)C)n1-c1ccc(Cl)cc1 | x | n | n | -29.0 | n | n
C[C@@H]1CCCCO[C@H](CN(C)S(=O)(=O)c2ccc(Cl)cc2)[C@H](C)CN([C@H](C)CO)C(=O)c2cc(NS(=O)(=O)c3ccc(Cl)cc3)ccc2O1 | n | n | x | n | n | n
CNC[C@H]1Oc2ccc(N(C)C)cc2C(=O)N(C)C[C@@H]1C | x | x | x | n | x | x
COc1cc(-c2cnc3c(NC=O)cc(-c4ccccc4Cl)cn23)cc(OC)c1OC | n | n | n | n | n | 76
Cc1ccc2nc(-c3ccc(NC(=S)NCC(C)(C)CN(C)C)cc3)sc2c1 | n | n | n | -36 | n | n
C[C@@H]1CCCCO[C@@H](CN(C)Cc2ccccc2)[C@@H](C)CN([C@H](C)CO)C(=O)c2cc(NC(=O)Nc3ccc(C(F)(F)F)cc3)ccc2O1 | n | n | n | n | n | 77
COCC(=O)N(C)C[C@H]1Oc2ncc(-c3ccc(C#N)cc3)cc2C(=O)N([C@@H](C)CO)C[C@H]1C | n | n | n | n | n | n
CCCCN1CC(N2CCN(Cc3ccccc3)CC2)CS1(=O)=O (centres undefined) | n | n | n | -32 | n | n
COc1ccc(-c2csc3ncn(-c4ccccc4OC)c(=O)c23)cc1OC | n | n | n | -26.1 | n | n
Cc1cc(C(=O)CSc2nc3ccccc3[nH]2)c(C)n1Cc1ccco1 | n | x | x | -33.5 | n | n
Cc1cc(C(=O)COC(=O)c2cc(O)c3ccccc3c2O)c(C)n1CC1CCCO1 (centres undefined) | x | x | x | x | n | x
COc1ccc(NC(=O)/C(Cl)=C(/Cl)S(=O)(=O)Cc2ccccc2)cn1 | x | x | x | x | 64 | x
C[C@H]1CN([C@@H](C)CO)C(=O)c2cc(NS(=O)(=O)c3cn(C)cn3)ccc2O[C@H]1CN(C)Cc1ccc(-c2ccccc2)cc1 | n | n | n | n | n | n
O=C(C1CC1)N1CC2(C1)[C@H](c1ccccc1)[C@H](CO)N2C(=O)CC1CC1 | n | n | n | n | n | x

High-throughput results as filed in PubChem BioAssay.
